# MITF inh = human MITF inhibition, primary screen; actives 0.91% (n = 650,000); AID 1259374; O75030; inhibition, % at 2.6 µM; AlphaScreen MITF homodimerization, bead proximity signal; in the data active means inhibition above about 50%;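 further: 0% = vehicle wells with protein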
# GPR151 ag = activators of human GPR151; actives 1% (n = 650,000); activation, % at 11.2 µM; AID 1508602; PathHunter beta-arrestin GPR151 cells, luminescence; in the data active means activation above about 4.9%;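 further: 0% = median of compound wells and 100% = cells with positive control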
# Target sequence (Q8TDV0 whole entry, looked up): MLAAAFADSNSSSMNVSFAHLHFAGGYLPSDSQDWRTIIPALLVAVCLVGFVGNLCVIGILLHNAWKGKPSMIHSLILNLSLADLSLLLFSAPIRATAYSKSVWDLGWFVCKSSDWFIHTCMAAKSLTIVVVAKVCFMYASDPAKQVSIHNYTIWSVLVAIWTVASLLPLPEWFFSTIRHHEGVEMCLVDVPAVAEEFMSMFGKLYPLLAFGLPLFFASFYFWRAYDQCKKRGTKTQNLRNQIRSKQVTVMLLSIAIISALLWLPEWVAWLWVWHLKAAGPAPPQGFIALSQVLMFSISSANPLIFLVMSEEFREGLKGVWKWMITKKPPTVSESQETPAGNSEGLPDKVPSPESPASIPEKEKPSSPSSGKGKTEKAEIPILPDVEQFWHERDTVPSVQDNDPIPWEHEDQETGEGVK
# TEAD-YAP inh = TEAD-YAP interaction inhibition | HEK-TIYL cells, TEAD-Gal4/YAP UAS-luciferase luminescence | inhibition, % at 9.12 µM | actives 1.4% (n = 640,000); in the data active means inhibition above about 32%;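 further: 0% = median of test compound wells and 100% = reference inhibitor wells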
# FBW7 activator = human FBW7 E3 ligase activation, primary screen. actives 0.13% (n = 650,000). AID 1259310. AlphaScreen FBW7–phospho-cyclin E peptide binding, activator screen. Q969H0. normalized activity (activation), % at 26.1 µM; in the data active means normalized activity above about 1.9%;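 further: purified mutant Fbw7 with reduced substrate affinity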
# * hit, by the source's call. Sampled rows, rich in hits. Any-hit rate of the full collection: about 3.4%.
SMILES,MITF inh,GPR151 ag,TEAD-YAP inh,FBW7 activator
Cc1oc2c(c1C(=O)N1CCN(C)CC1)C(=O)c1ccccc1C2=O,19.9,-0.7,48.0*,0.0
O=CC12c3ccccc3C(c3ccccc31)C1C(=O)N(c3ccc(Cl)cc3)C(=O)C12 (configuration not stated),0.0,-0.1,44.4*,0.0
CC(C)COc1ccc(C(=O)Nc2sc3c(c2C(=O)O)CC(C)(C)OC3)cc1,4.8,0.7,20.4,0.1
CN1CCN(CC(O)COc2cccc3ccccc23)CC1 (configuration not stated),8.8,-0.5,9.8,0.1
Cn1cccc1CN1CCN(S(C)(=O)=O)CC1,22.2,0.3,-8.5,0.0
O=[N+]([O-])c1ccccc1NCCc1ccccc1,6.7,-0.1,-28.9,-0.4
Cc1ccc(NC(=O)c2cc(S(=O)(=O)NCCC3=CCCCC3)ccc2F)cc1F,15.8,-3.0,33.9*,0.7
COc1ccc(-c2cnc(NC3CC3)nc2)cc1,10.5,-7.8,37.8*,-0.2
O=[N+]([O-])c1cccc(CN2CCCCCCC2)c1,42.3,-0.5,-13.2,0.0
O=C1NC(=O)N(c2cccc(F)c2)C(=O)/C1=C/c1ccc(I)o1,78.4*,0.8,11.1,0.2
O=C(O)c1cc2c([nH]c1=O)CCCC2,6.1,0.8,1.2,-0.1
Cc1[nH]n(-c2nc(-c3ccccc3)cs2)c(=O)c1C(c1ccccc1)C(C#N)C(N)=O (configuration not stated),-7.0,-0.4,59.0*,-0.2
Cc1ccc(OCC(=O)NNC(=O)Cc2cccs2)c(C)c1,11.6,-0.5,-13.8,0.6
C=CCSc1nc(C(C)C)nc2c1c(=O)n(C)c(=O)n2C,2.4,-0.8,11.4,0.0
Cc1ccc(C(=O)c2oc3ccc(N)cc3c2C)cc1,-4.7,0.0,53.6*,0.1
CS(=O)(=O)N(Cc1ccccc1Cl)c1ccc(C(=O)NCc2ccco2)cc1,2.7,-0.2,-2.2,-0.1
c1ccc(-n2cnc3c(NC4CC4)nc(N4CCOCC4)nc32)cc1,-0.6,1.1,52.5*,-0.1
O=C(N/N=C/c1c(O)ccc2ccccc12)c1c[nH]c2ccccc12,6.8,2.5,7.5,-0.1
CCn1nc(C(=O)N(CC2CCCO2)c2nc3ccc(C)cc3s2)cc1C (configuration not stated),9.6,2.2,-19.1,0.0
CCC(CO)Nc1ccc2ncc(-c3ccc(C(C)=O)s3)n2n1 (configuration not stated),19.3,-0.8,47.4*,0.2
CN1CCN(CC(=O)c2cccs2)CC1,33.7,-1.2,-4.4,-0.1
CCSCCOC(=O)C1=C(C)NC2=C(C(=O)CCC2)C1c1ccc(Br)cc1 (configuration not stated),5.3,-1.7,6.6,2.0*
COc1ccc(C(NC(=O)Cc2ccccc2)c2ccc3cccnc3c2O)cc1OC (configuration not stated),24.3,0.6,90.1*,-1.6
CN1CCN(C(=O)c2cccc(Nc3nc(-c4ccccc4)c4cc(Br)ccc4n3)c2)CC1,3.3,2.0,7.4,0.2
c1ccc(-c2cn3nc(-c4ccccc4)sc3n2)cc1,5.9,-0.7,44.2*,0.2
SMILES,MITF inh,GPR151 ag,TEAD-YAP inh,FBW7 activator
CC(C)Oc1ccc(OCCSc2nc3ccccc3[nH]2)cc1,-23.9,0.6,1.2,0.9
N#Cc1cnc(N)c(C#N)c1Nc1ccccc1,4.4,-0.8,37.9*,0.1
CC(=O)Nc1ccc(Nc2nc(Nc3ccc4ncccc4c3)nc3c2ncn3-c2ccccc2)cc1,1.5,1.0,40.2*,0.2
O=C(CN1C(=O)[C@H]2CCCN2C(=O)c2ccccc21)NCc1ccco1,6.2,0.1,-4.3,0.1
COC(=O)C(F)(Sc1ccc(O)cc1)C(F)(F)F (configuration not stated),12.4,-1.9,-12.5,1.5
COc1cccc(C(=O)N(CC(=O)Nc2sc(C)c(C)c2C(N)=O)C2CCCC2)c1,-0.6,-0.1,40.6*,0.2
N#Cc1ccccc1NC(=O)Cn1ncc(Cl)c(Cl)c1=O,9.8,-1.2,55.0*,0.2
COc1cc(Nc2cc(NC3CCN(Cc4ccccc4)CC3)ncn2)cc(OC)c1OC,14.2,1.4,-13.4,0.0
Cc1cc(C)cc(N(CC(=O)Nc2ccc(F)cc2)S(C)(=O)=O)c1,-0.2,-1.9,-8.4,0.1
Nc1ccc(/C=C/c2nc3ccccc3o2)cc1,11.9,-3.8,44.5*,0.0
CC(NC(=O)CCl)c1ccc2c(c1)CCCC2 (configuration not stated),-4.9,1.9,18.2,0.0
COCCN1C(=O)C2C(C(=O)Nc3ccc(Cl)c(Cl)c3)C3(C)C=CC2(O3)C1C(=O)NC1CCCCC1 (configuration not stated),-3.4,0.7,1.2,0.0
CCN(CC)c1nc(C)nc2sc(C(=O)Nc3ccc(Oc4ccccc4)cc3)c(C)c12,-12.2,-0.2,-11.4,-0.2
COc1ccccc1C(=O)NC(=S)Nc1ccc2[nH]c(=O)[nH]c2c1,-10.0,-0.9,-46.6,0.0
O=C(O)c1ccc2c(c1)sc1cc(C(=O)O)ccc12,11.8,-0.4,-0.7,0.0
C=CCNC(=O)C1CCN(c2cc(-c3ccccc3)nc3ncnn23)CC1,7.9,1.2,12.4,0.4
Cc1ccc2oc(-c3ccc(NC(=O)C(F)(F)F)cc3)nc2c1,2.3,-4.6,71.3*,0.1
COc1ccccc1-c1csc(NC(=O)c2cc([N+](=O)[O-])ccc2Cl)n1,-2.8,0.9,33.5*,0.0
CCCC(=O)NC(c1ccc(F)cc1)c1ccc2cccnc2c1O (configuration not stated),31.0,-0.8,86.3*,-0.7
COC(=O)c1ccccc1NC(=O)c1cccc(Cl)c1,16.6,-0.3,-1.9,0.0
Cc1ccc2c(c1)cc(CN(Cc1ccco1)C(=O)N(C)C)c1nnnn12,4.0,0.2,4.0,0.0
CC(=O)N1CCOc2cc(S(=O)(=O)Nc3ccc(Cl)cn3)c(C)cc21,11.1,0.1,13.3,-0.1
CC(=O)Nc1ccccc1OS(=O)(=O)c1cc(Br)ccc1Br,8.3,-0.5,4.1,0.0
Cc1nc2sccn2c1-c1csc(Nc2ccc(Cl)cc2)n1,14.3,-0.2,50.1*,-0.1
CC(=O)C1=C(c2ccc3c(c2)CCCC3)N(C(C)=O)n2cnnc2S1,8.6,1.6,37.9*,0.0
SMILES,MITF inh,GPR151 ag,TEAD-YAP inh,FBW7 activator
O=S(=O)(Cc1ccccc1)N1CCC(Cc2ccccc2)CC1,-4.5,0.5,3.3,0.0
Cc1csc(NC(=O)c2sc3nc4c(c(C(F)(F)F)c3c2N)CCCC4)n1,11.8,1.0,65.0*,0.1
CCOC(=O)c1c(NC(=O)COc2ccc(Cl)c(C)c2)oc(C)c1C(C)=O,-8.0,-0.3,-0.4,-0.1
COc1ccc(Nc2cc(C)c3c(O)cccc3n2)cc1,11.6,-0.5,38.3*,-0.2
Cc1cc(C)c2c(c1)cc(CN(C(=O)C(F)(F)F)C1CCCC1)c1nnnn12,-2.8,-0.5,-27.9,0.1
Cc1ccc(C2=Nn3c(nnc3-c3ccccc3C)SC2)cc1,0.8,-0.2,59.7*,0.0
CCC(C)NC(=O)Cn1nc(CC2=CCN(C)CC2)c2ccccc2c1=O (configuration not stated),20.9,-0.3,2.2,0.5
Cc1cc(Nc2ccc(Cl)cc2)nc(-n2nc(C)cc2C)n1,4.4,0.8,46.8*,0.4
Cc1ccc(S(=O)(=O)/N=C2/C=C(Sc3ncn[nH]3)C(=O)c3ccccc32)cc1,-5.8,-0.7,98.1*,0.3

# From PubChem
